Molecules are shown by their SMILES. Records with an inconclusive call do not appear. The source made the active and inactive calls. How the source made its calls: active means hit-call score of the fitted dose curve at least 0.9, where 1 is the maximum; inconclusive means response in the unintended direction; inactive means score below 0.9.

Sequence of human Peroxisome Proliferator-activated Receptor alpha (PPARa), PPARA (gene 5465) (Q07869 whole entry, looked up): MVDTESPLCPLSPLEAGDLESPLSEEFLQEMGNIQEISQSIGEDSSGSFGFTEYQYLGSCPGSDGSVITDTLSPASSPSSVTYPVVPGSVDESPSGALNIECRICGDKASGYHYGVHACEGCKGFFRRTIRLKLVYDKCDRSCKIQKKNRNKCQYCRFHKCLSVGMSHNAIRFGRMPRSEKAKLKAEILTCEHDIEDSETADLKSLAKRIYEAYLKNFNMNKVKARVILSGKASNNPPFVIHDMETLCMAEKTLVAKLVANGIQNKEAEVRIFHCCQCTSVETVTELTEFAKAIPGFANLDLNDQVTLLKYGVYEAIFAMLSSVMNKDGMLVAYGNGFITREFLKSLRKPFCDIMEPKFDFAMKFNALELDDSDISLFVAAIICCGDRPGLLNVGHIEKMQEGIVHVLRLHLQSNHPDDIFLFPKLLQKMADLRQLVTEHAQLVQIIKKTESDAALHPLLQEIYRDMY

For this test, the target named is human Peroxisome Proliferator-activated Receptor alpha (PPARa), PPARA (gene 5465) (UniProt Q07869). The test is described as follows: ATG_PPARa_TRANS: Attagene TRANS-FACTORIAL HepG2 Assay for human Peroxisome Proliferator-activated Receptor alpha (PPARa) (AID 2283001).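 On AC50: potency for gain of reporter signal over DMSO so agonist or activator.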 The method, then:
ATG_TRANS is a cell-based, multiplexed-readout assay that uses HepG2, a human liver cell line, with measurements taken at 24 hours after chemical dosing in a 24-well plate.ATG_PPARa_TRANS is one of 30 assay component(s) measured or calculated from the ATG_TRANS assay. It is designed to make measurements of mRNA induction, a form of inducible reporter, as detected with fluorescence intensity signals by Reverse transcription polymerase chain reaction (RT-PCR) and Capillary electrophoresis technology.Data from the assay component ATG_PPARa_TRANS was analyzed into 1 assay endpoint. This assay endpoint, ATG_PPARa_TRANS, was analyzed in the positive analysis fitting direction relative to DMSO as the negative control and baseline of activity. Using a type of inducible reporter, measures of mRNA for gain-of-signal activity can be used to understand the reporter gene at the transcription factor-level as they relate to the gene PPARA. Furthermore, this assay endpoint can be referred to as a primary readout, because this assay has produced multiple assay endpoints where this one serves a reporter gene function. To generalize the intended target to other relatable targets, this assay endpoint is annotated to the nuclear receptor intended target family, where the subfamily is non-steroidal.
Human liver HepG2 cells are transiently transfected with multiple reporter transcription units (MRTUs) in 6-well plates using FuGene 6 reagent (Roche; 3 ml FuGene/1 mg DNA). The MRTU constructs are regulated by a cis-regulating element (promoter). […] A major difference between the CIS and TRANS system is that in CIS activities of endogenous TFs are measured, whereas the TRANS assay evaluates changes in activities of exogenous, chimeric NR-Gal4 proteins. […] At the end of 24 hour incubation, total RNA was isolated using TriZol reagent (Invitrogen). The isolated RNA is then reverse-transcribed using oligo(dT) primer and Mo-MLV reverse transcriptase (Invitrogen) with DNAse I (Ambion) treatment for 30 min. The one-tenth of the produced cDNA was amplified by PCR using Taq DNA polymerase (Invitrogen) and two reporter sequence-specific primers. The PCR products were fluorescently labeled by primer extension with 6-arboxyfluorescein (6-FAM) 5'-labeled reporter sequence-specific primer (2 min at 95 C, 20 s at 68 C and 10 min at 72 C) and these products were digested with 5U of HpaI (New England Biolabs) for 2h at 37 C. The fragments were purified using Qiaquick PCR columns (Qiagen), analyzed on an ABI 3130xL genetic analyzer (Applied Biosystems) with peak positions identified by using a set of X-rhodamine (ROX)-labeled MapMarker1000 molecular weight standards (BioVentures). The raw capillary electrophoresis data was processed using Attagraph software (Attagene).
As for `O=C(O)CCl`, the compound was classed as inactive.

For the compound `CCOC(=O)NC(=S)Nc1ccccc1NC(=S)NC(=O)OCC`, the compound was classed as inactive.

On to `O=c1c2ccccc2c(=O)c2c1cc(Cl)c1[nH]c3c([nH]c12)c(Cl)cc1c(=O)c2ccccc2c(=O)c13`, for which the compound was called inactive.

Turning to `O=P(O)(Oc1ccccc1)Oc1ccccc1`, the compound was called inactive.

Consider `C=CC(=O)OCCCCOC(=O)C=C`, for which the compound was called inactive.

In the case of `Cc1ccccc1CCl`, the call was inactive.

`N#CCNCC#N`: the call was inactive.

Consider `ClCC(Cl)Cl`, for which the compound was called inactive.

Regarding `O=P1(NCCCl)OCCCN1CCCl` (stereo not given), the compound was called inactive.

Regarding `C[N+](C)(C)CC(=O)[O-]`, the outcome was inactive.

As for `COC(=O)c1ccccc1S(=O)(=O)NC(=O)Nc1nc(C)cc(C)n1`, the compound was classed as inactive.

For `CCC1CCC(=O)O1` (stereo not given), the compound was classed as inactive.

As to `C=CC(=O)OCC(CC)CCCC` (stereo not given), the call was inactive.

For `CC(O)CN(CC(C)O)CC(C)O` (stereo not given), the compound was classed as inactive.

As to `Nc1ccc(Cl)c(Cl)c1`, the compound was called inactive.

For `S=c1[nH]c2ccccc2[nH]1`, the call was inactive.

Regarding `CCC(C)c1cc([N+](=O)[O-])cc([N+](=O)[O-])c1OC(=O)C=C(C)C` (stereo not given), the call was inactive.

Usually AC50 stands for the midpoint of the concentration-response curve, whichever way the signal moves. Turning to `SCc1ccco1`, the AC50 was 33 µM (active).

For the compound `ClCCCCCCCl`, the result was inactive.

Regarding `COC(C)(C)CCC[C@H](C)C/C=C/C(C)=C/C(=O)OC(C)C`, the compound was called inactive.

On to `ClC1=C(Cl)[C@]2(Cl)[C@@H]3[C@@H](Cl)[C@H](Cl)C[C@@H]3[C@@]1(Cl)C2(Cl)Cl`, for which the compound was called inactive.

Regarding `CC(C)(O)C#N`, the result was inactive.

For the compound `COc1ccc(CO)cc1`, the outcome was inactive.

As for `C[N+](=O)[O-]`, the call was inactive.

As to `C=COCCCl`, the compound was classed as inactive.

Take `CC(=O)C=Cc1ccccc1`: the AC50 is 100 µM (active).

On to `CN(C)N`, for which the call was inactive.

As to `Nc1ccccc1C(=O)OCCc1ccccc1`, the compound was classed as inactive.

For `C=C(Cl)CCl`, the outcome was inactive.

As for `N#CCCCl`, the call was inactive.

With `Nc1ccccc1`, the compound was classed as inactive.

Turning to `CN(N=O)c1ccccc1`, the call was inactive.

With `O=[N+]([O-])C=Cc1ccccc1`, the call was inactive.

Consider `N#Cc1cc(I)c(O)c(I)c1`, for which the AC50 is 8.29 µM (active).

Regarding `CCOC(=O)N(C)N=O`, the call was inactive.

With `O=C1C(Cl)=C(Cl)C(=O)C(Cl)=C1Cl`, the outcome was inactive.

In the case of `CCCCCCCCCCCC#N`, the compound was classed as inactive.

Turning to `Nc1ccc(-c2ccc(N)c(N)c2)cc1N`, the compound was classed as inactive.

`CC(C)(C)C(=O)CCl`: the compound was classed as inactive.

Take `O=[N+]([O-])c1cc([N+](=O)[O-])c2ccccc2c1`: the call was inactive.
